PubChem BioAssay (Tox21)
“And” between values parts separate entries of the source, which are not always exact repeats. Equal values may be shown once. Results filed as inconclusive are left out. A call without a number means that no potency is given here. Some structures have more than one record in an assay (separate samples or runs), and their calls can disagree. The source made the active and inactive calls. Unless noted, calls come from the whole dose curve; as a rule, active = well fitted curve in the direction sought with a large enough effect in the repeat runs; inconclusive = weak or mixed curves; inactive = no such curve, though single readings can be large; an effect the other way counts as inactive or inconclusive.

Assays:
[1] = target: Thyrotropin receptor (Homo sapiens) (UniProt P16473); experiment: qHTS assay to identify small molecule antagonists of the thyroid stimulating hormone receptor (TSHR) signaling pathway (AID 1259385; calls by dose curve; note: nearly all actives have a fitted effect of over 20% in size)
Sequence of Thyrotropin receptor (Homo sapiens) (P16473 whole entry, looked up): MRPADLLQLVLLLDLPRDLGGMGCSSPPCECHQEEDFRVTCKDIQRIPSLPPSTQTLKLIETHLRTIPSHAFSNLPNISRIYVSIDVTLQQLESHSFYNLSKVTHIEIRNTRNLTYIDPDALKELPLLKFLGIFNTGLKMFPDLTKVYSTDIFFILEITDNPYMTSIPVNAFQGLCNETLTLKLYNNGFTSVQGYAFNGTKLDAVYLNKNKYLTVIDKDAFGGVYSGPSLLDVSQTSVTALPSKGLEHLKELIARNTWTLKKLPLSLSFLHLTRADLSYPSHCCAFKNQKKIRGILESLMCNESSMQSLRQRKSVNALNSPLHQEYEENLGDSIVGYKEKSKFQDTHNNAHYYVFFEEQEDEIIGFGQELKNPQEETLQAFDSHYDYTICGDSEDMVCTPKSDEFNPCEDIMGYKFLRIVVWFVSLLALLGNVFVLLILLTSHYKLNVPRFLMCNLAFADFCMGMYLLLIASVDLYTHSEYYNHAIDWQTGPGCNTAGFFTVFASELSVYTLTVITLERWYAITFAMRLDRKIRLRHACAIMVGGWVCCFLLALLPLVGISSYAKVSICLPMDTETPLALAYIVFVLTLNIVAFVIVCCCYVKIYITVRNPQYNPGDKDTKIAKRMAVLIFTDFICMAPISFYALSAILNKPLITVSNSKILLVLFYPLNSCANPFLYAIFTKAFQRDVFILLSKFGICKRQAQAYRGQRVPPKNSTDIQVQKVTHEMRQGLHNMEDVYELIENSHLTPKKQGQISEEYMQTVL
Method in brief: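 Antagonist mode: compound-treated TSHR-expressing HEK293 cells were stimulated with 1.5 ng/mL TSH (final) in presence of Ro20-1724 for 30 min at RT. HTRF cAMP detection after 1 h; each compound tested at 15 concentrations, triplicate.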

[2] = qHTS assay to identify small molecule agonists of the estrogen receptor alpha (ER-alpha) signaling pathway in the presence of an antagonist - cell viability counter screen (AID 1259386);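 note: series mostly up to about 92 µM; cells exposed to compounds for 22 h at 37 °C before the viability read; nearly all actives have a fitted effect of over 30% in size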
Method in brief: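 VM7Luc4E2 cells (endogenous full-length ER-alpha, 4×ERE-luciferase) were held 5 days in phenol red-free medium with 10% charcoal-stripped FBS, plated, then given 10.0nM ICI-182,780 and compounds at 15 concentrations for 22hr at 37C; viability read by CellTiter-Fluor fluorescence.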

[3] = target: Progesterone receptor (Homo sapiens) (UniProt P06401); experiment: qHTS assay to identify small molecule agonists of the progesterone receptor (PR) signaling pathway (AID 1346784; calls by dose curve; note: nearly all actives have a fitted effect of over 30% in size)
Sequence of Progesterone receptor (Homo sapiens) (P06401 whole entry, looked up): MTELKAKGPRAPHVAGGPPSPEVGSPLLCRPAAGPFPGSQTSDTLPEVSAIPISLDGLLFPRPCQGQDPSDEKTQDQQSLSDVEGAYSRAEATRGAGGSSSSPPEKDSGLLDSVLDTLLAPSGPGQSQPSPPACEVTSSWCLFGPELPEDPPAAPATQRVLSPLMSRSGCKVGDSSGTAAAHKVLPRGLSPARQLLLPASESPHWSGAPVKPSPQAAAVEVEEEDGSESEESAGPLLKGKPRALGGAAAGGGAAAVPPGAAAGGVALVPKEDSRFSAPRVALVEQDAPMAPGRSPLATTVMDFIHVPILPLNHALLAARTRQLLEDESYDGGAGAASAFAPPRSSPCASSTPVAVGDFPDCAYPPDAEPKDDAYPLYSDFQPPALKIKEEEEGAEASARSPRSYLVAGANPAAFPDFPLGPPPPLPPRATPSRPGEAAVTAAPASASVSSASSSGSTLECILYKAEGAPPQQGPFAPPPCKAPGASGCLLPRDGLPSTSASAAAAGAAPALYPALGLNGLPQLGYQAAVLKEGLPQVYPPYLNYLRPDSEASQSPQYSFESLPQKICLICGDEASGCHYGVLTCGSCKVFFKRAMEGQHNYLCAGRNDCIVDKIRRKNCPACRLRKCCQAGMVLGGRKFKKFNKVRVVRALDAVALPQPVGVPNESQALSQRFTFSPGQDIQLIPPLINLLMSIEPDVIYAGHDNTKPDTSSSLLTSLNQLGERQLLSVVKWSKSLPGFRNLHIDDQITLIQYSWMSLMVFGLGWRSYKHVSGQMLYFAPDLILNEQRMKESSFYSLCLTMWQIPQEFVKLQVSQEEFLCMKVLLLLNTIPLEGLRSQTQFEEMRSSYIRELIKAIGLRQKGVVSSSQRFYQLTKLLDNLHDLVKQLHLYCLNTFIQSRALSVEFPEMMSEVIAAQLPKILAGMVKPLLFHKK
Method in brief: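 PR-UAS-bla HEK 293T cells (beta-lactamase reporter under UAS) in 2% charcoal-stripped FBS, dosed with 23 nL compound after 6 hr, incubated 16hr at 37C. LiveBLAzer B/G FRET substrate added, fluorescence read after 2 hours.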

[4] = target: Progesterone receptor (Homo sapiens) (UniProt P06401); experiment: qHTS assay to identify small molecule antagonists of the progesterone receptor (PR) signaling pathway (AID 1346795; active = well fitted inhibition curve with a large enough effect in the signal ratio in the repeat runs, not every such curve was filed as active; the % refers to the signal ratio; note: potency is the fitted concentration of half-maximal effect)
Method in brief: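 PR-UAS-bla HEK293T cells with beta-lactamase reporter under UAS control, in 2% charcoal-stripped FBS, treated with compounds plus 1 nM promegestone (R5020, final) for 16 hr at 37C. Read-out: FRET beta-lactamase substrate fluorescence after 2 hr at room temperature.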

[5] = qHTS assay to identify small molecule antagonists of the progesterone receptor (PR) signaling pathway - cell viability counter screen (AID 1346798); note: series mostly up to about 92 µM; nearly all actives have a fitted effect of over 50% in size
Method in brief: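 PR-UAS-bla HEK293T cells, 3,000/well in 2% charcoal-stripped FBS medium, dosed with compounds plus R5020 agonist and incubated 16 h at 37C. Viability then measured in the same wells by CellTiter-Glo luminescence after 30 min at RT.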

[6] = qHTS assay to identify small molecule agonists of the progesterone receptor (PR) signaling pathway - cell viability counter screen (AID 1346799; calls by dose curve; note: nearly all actives have a fitted effect of over 45% in size)
Method in brief: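 Counter screen in the PR-UAS-bla HEK293T wells (2% charcoal-stripped FBS, 16 h compound exposure at 37 C) after the bla read. CellTiter-Glo added, 30 min at room temperature, luminescence read as cell viability.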

[7] = qHTS assay to identify small molecule agonists of the TGF-beta/Smad signaling pathway - cell viability counter screen (AID 1346829); note: nearly all actives have a fitted effect of over 45% in size; note: potency is the fitted concentration of half-maximal effect
Method in brief: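 After overnight seating at 37 C and 5% CO2, reporter cells got compounds for 5 hr and FRET substrate for 2 hr; cell viability then came from CellTiter-Glo luminescence.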

[8] = qHTS assay to identify small molecule agonists of the TGF-beta/Smad signaling pathway (AID 1346859; active = well fitted activation curve with a large enough effect in the signal ratio in the repeat runs, not every such curve was filed as active; the % refers to the signal ratio; note: series mostly up to about 77 µM)
Method in brief: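 SBE-bla HEK293T cells plated overnight, then compound exposure for 5 h at 37 C. Beta-lactamase reporter read with LiveBLAzer B/G FRET substrate after 2 h at room temperature, fluorescence at 405 nm excitation, 460/530 nm emission.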

[9] = target: Thyrotropin-releasing hormone receptor (Homo sapiens) (UniProt P34981); experiment: qHTS assay to identify small molecule antagonists of the thyrotropin-releasing hormone receptor (TRHR) signaling pathway (AID 1346877; active = well fitted inhibition curve with a large enough effect in the repeat runs, not every such curve was filed as active; note: series mostly up to about 51 µM)
Sequence of Thyrotropin-releasing hormone receptor (Homo sapiens) (P34981 whole entry, looked up): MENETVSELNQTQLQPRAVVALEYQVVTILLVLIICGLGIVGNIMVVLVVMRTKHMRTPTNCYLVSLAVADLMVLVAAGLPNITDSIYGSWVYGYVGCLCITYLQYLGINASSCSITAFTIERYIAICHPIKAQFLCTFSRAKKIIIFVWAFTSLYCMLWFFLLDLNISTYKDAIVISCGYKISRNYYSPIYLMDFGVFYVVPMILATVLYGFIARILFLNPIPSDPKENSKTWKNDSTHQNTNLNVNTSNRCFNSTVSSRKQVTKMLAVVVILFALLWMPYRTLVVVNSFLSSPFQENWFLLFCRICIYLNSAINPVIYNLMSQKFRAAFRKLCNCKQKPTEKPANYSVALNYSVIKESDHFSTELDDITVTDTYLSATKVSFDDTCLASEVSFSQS
Method in brief: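 TRHR-expressing HEK293 cells were seeded, cultured 18 h at 37 °C, then loaded with calcium dye for 2 h. Compounds were pre-incubated 5 min at room temperature before 1 nM TRH (final) was added, and kinetic fluorescence was recorded for 3 min.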

[10] = Human pregnane X receptor (PXR) small molecule agonists, qHTS cell viability counter screen (AID 1346977); note: nearly all actives have a fitted effect of over 50% in size
Method in brief: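 PXR-Luc HepG2 cells (2,000/well, 5% charcoal-stripped FBS) preincubated 5 hr, then exposed to compounds 24 hr at 37 C. Viability read in the same wells by CellTiter-Fluor fluorescence, reagent added at 23 hr, 1 hr incubation.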

[11] = Caspase-3/7 induction in HepG2 cells by small molecules, qHTS assay (AID 1346978); note: nearly all actives have a fitted effect of over 15% in size
Method in brief: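 Caspase-3/7 induction was measured by Caspase-Glo 3/7 luminescence (30 min, room temperature) after a 17 hr compound exposure of wild-type HepG2 cells seeded at 2,000 per well and pre-incubated 5 hr.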

[12] = Caspase-3/7 induction in CHO-K1 cells by small molecules, qHTS cell viability counter screen (AID 1346979); note: nearly all actives have a fitted effect of over 35% in size; note: potency is the fitted concentration of half-maximal effect
Method in brief: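 Wild-type CHO-K1 cells (1,500/well) treated with compound after 5 h plating; after 16 h at 37C, viability read as CellTiter-Fluor fluorescence following 1 h reagent incubation, in the same wells as the caspase read.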

[13] = Caspase-3/7 induction in CHO-K1 cells by small molecules, qHTS assay (AID 1346980); note: nearly all actives have a fitted effect of over 15% in size
Method in brief: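 Luminescent Caspase-Glo 3/7 read (30min, room temperature) quantified apoptosis induction. Cells were wild-type CHO-K1, treated with compound for 17hr at 37 C and 5% CO2.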

[14] = target: Nuclear receptor subfamily 1 group I member 2 (Homo sapiens) (UniProt O75469); experiment: Human pregnane X receptor (PXR) small molecule agonists, qHTS assay (AID 1346982); note: nearly all actives have a fitted effect of over 35% in size; note: potency is the fitted concentration of half-maximal effect
Sequence of Nuclear receptor subfamily 1 group I member 2 (Homo sapiens) (O75469 whole entry, looked up): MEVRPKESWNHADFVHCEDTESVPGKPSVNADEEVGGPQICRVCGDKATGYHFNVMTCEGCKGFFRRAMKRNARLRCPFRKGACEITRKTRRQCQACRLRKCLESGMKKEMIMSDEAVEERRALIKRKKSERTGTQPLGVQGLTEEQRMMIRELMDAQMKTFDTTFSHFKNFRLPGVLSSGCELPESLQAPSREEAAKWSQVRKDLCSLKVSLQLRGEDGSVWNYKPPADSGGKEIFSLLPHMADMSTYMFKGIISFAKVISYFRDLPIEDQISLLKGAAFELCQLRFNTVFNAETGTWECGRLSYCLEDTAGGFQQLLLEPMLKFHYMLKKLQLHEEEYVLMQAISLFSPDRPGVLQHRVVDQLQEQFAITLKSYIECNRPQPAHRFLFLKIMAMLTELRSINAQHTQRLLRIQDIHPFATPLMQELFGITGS
Method in brief: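 PXR-Luc HepG2 cells (CYP3A4 promoter-driven luciferase) were seeded in medium with 5% charcoal-stripped FBS, left 5 hr at 37 C, then exposed to compounds in DMSO for 24 hr. Luminescence was read after ONE-Glo addition.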

[15] = qHTS assay to identify small molecule antagonists of the TGF-beta/Smad signaling pathway - cell viability counter screen (AID 1346824); note: nearly all actives have a fitted effect of over 50% in size
Method in brief: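 Cytotoxicity counter-screen run in the same wells as the beta-lactamase Smad reporter read: CellTiter-Glo luminescence after 30 min at room temperature. HEK 293T SBE-bla cells had 5 hr compound exposure at 37 C with TGF-beta1 (0.25 ng/mL stock).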

[16] = Caspase-3/7 induction in HepG2 cells by small molecules, qHTS cell viability counter screen (AID 1346981); note: series mostly up to about 92 µM; nearly all actives have a fitted effect of over 30% in size
Method in brief: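 Wild-type HepG2 cells (2,000/well) were allowed to settle for 5 hr at 37 C, 5% CO2, then dosed with compounds in DMSO by pin transfer. After 16 hr at 37 C, CellTiter-Fluor was added and fluorescence read 1 hr later.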

[17] = target: Nuclear receptor subfamily 1 group I member 2 (Rattus norvegicus) (UniProt Q9R1A7); experiment: Rat pregnane X receptor (rPXR) activation by small molecules, qHTS assay (AID 1346983); conditions: rPXR luciferase reporter cells, One-Glo luminescence, 24 h; max activation: stronger effect = higher value; note: nearly all actives have a fitted effect of over 20% in size
Sequence of Nuclear receptor subfamily 1 group I member 2 (Rattus norvegicus) (Q9R1A7 whole entry, looked up): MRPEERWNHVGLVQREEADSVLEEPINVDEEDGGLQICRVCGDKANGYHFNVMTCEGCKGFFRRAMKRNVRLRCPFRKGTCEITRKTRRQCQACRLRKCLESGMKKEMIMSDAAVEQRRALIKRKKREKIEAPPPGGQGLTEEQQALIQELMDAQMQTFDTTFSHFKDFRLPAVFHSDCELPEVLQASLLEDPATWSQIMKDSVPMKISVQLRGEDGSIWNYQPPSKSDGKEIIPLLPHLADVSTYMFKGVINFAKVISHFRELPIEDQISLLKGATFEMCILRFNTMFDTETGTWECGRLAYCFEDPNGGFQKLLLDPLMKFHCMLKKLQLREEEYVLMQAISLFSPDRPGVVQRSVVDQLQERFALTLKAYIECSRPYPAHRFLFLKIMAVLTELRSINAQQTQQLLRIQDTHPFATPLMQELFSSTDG
Method in brief: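 Luminescent readout (One-Glo luciferase, 30 min room temperature) followed 24 hr compound treatment at 37 C of rPXR cells plated 2,000 per well and preincubated 5hr; qHTS format with compounds delivered in DMSO.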

[18] = target: Nuclear receptor subfamily 1 group I member 2 (Homo sapiens) (UniProt O75469); experiment: CYP3A4 induction through human pregnane X receptor (PXR) by small molecules, qHTS assay (AID 1346984); note: nearly all actives have a fitted effect of over 40% in size; note: potency is the fitted concentration of half-maximal effect
Method in brief: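 DPX-2 cells (HepG2 co-transfected with PXR and CYP3A4 promoter-luciferase) treated with compounds 24 h at 37C; luciferin-IPA CYP3A4 substrate 3uM final added for 3 h, then One-Glo; luminescence read. qHTS format.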

[19] = target: Nuclear receptor subfamily 1 group I member 2 (Homo sapiens) (UniProt O75469); experiment: Human pregnane X receptor (PXR) activation by small molecules, qHTS assay (AID 1346985); note: nearly all actives have a fitted effect of over 40% in size
Method in brief: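 DPX-2 cells (HepG2 co-transfected with a PXR response element and a CYP3A4-promoter luciferase construct) were seeded at 2,000 per well, rested 5 hr at 37C, then exposed to DMSO-dissolved compounds for 24 hr. Activation was read as luciferase luminescence.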

[20] = target: Thyrotropin-releasing hormone receptor (Homo sapiens) (UniProt P34981); experiment: qHTS assay to identify small molecule agonists of the thyrotropin-releasing hormone receptor (TRHR) signaling pathway (AID 1346891; calls by dose curve; note: series mostly up to about 58 µM)
Method in brief: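 HEK293 cells expressing TRHR plated 18 h at 37 C/5% CO2, calcium dye-loaded 2 h at 37 C, then compound added (agonist mode); kinetic calcium fluorescence read 3 min at 1 s intervals; 15 concentrations in triplicate.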

Row | Compound | outcome [1] | Potency [2] | Potency [3] | Potency [4] | Potency [5] | outcome [6] | Potency [7] | outcome [8] | outcome [9] | Potency [10] | outcome [11] | Potency [12] | outcome [13] | Potency [14] | Potency [15] | Potency [16] | max activation [17] | Potency [18] | Potency [19] | outcome [20]
1 | CNC(=O)O/N=C/C(C)(C)S(C)=O (configuration not stated) | inactive | inactive | inactive | inactive | inactive | inactive | 24.9 µM (active) and inactive | inactive | inactive | inactive | inactive | 49.2 µM (active) and inactive | inactive | inactive | – | – | – | – | – | –
2 | c1ccc2c(c1)CCCC2 | inactive | – | inactive | inactive | inactive | inactive | inactive | inactive | inactive | inactive | inactive | inactive | inactive | inactive | inactive | inactive | – | – | – | –
3 | CCNc1nc(Cl)nc(NC(C)C)n1 | inactive | – | inactive | inactive | inactive | inactive | inactive | inactive | inactive | inactive | inactive | inactive | inactive | 67.8 µM (active) and 61.1 µM (active) | inactive | inactive | – | – | – | –
4 | CNC(=O)O/N=C(\SC)C(=O)N(C)C | inactive | inactive | inactive | inactive | inactive | inactive | inactive | inactive | – | inactive | inactive | – | inactive | inactive | inactive | inactive | – | – | – | –
5 | C=CCN=C=S | inactive | inactive | inactive | inactive | – | inactive | inactive | inactive | – | inactive | inactive | inactive | inactive | 55.7 µM (active) and inactive | inactive | inactive | 0.185% (inactive) | inactive | inactive | –
6 | CNC(=O)Oc1cccc2ccccc12 | inactive | – | inactive | 27.1 µM (active) and 30.6 µM (active) | inactive | inactive | inactive | inactive | inactive | inactive | inactive | – | inactive | 68 µM (active) and inactive | inactive | inactive | -0.0164% (inactive) | 3.16 µM (active) | inactive | inactive
7 | Clc1cnc(Oc2ccc(Oc3ncc(Cl)cc3Cl)cc2)c(Cl)c1 | inactive | inactive | inactive | inactive | inactive | inactive | inactive | inactive | – | inactive | inactive | – | inactive | inactive | inactive | inactive | – | – | – | –
8 | Nc1cc(Cl)cc(Cl)c1 | inactive | – | inactive | inactive | inactive | inactive | inactive | inactive | inactive | inactive | inactive | inactive | inactive | inactive | inactive | inactive | – | – | – | inactive
9 | CN1C(=O)CCS(=O)(=O)C1c1ccc(Cl)cc1 (configuration not stated) | inactive | inactive | inactive | inactive | inactive | inactive | inactive | inactive | – | inactive | inactive | – | inactive | inactive | inactive | inactive | – | – | – | –
